Assay outcomes (PubChem)
SMARCA2 activ – increases SMARCA2 function in MMTV reporter cells. 1% of 370,000 active. activation, % at 9.1 µM. MG213 cells, MMTV-luciferase reporter, dexamethasone, overnight; in the data active = activation above about 7.8%;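 also: 0% = vehicle wells and 100% = reference activator wells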
ssDAF-12 act – activators of S. stercoralis DAF-12 nuclear receptor; HEK293 ssDAF-12/GRIP1 lit1-tk-luc reporter, luminescence; % of 3 µM dafachronic acid response; activation, % at 6.8 µM; 1% of 370,000 active;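 active = activation above the mean over all tested compounds plus 3 SD, cut at about 0.9% in these data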;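 also: 0% = DMSO-only wells and 100% = 3 µM delta7-dafachronic acid wells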
DAX1 inh-1 – DAX1 (NR0B1) inhibition, primary screen | HEK293T StAR-luciferase reporter, SF-1/DAX-1 repression relief | inhibition, % at 6.8 µM | 1.1% of 370,000 active | AID 652010;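 active = inhibition above the mean over all tested compounds plus 3 SD, cut at about 3.6% in these data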;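 also: 0% = DAX-1 cells with DMSO and 100% = cells lacking DAX-1 with DMSO; higher inhibition means more luminescence from relief of DAX-1 repression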
hcDAF12 agonist – activators of H. contortus DAF-12 nuclear receptor. HEK293 hcDAF-12 lit1-tk-luc reporter, luminescence; 0% DMSO, 100% Δ7-dafachronic acid. activation, % at 6.8 µM. 1.4% of 370,000 active. AID 652067;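 active = activation above the mean of all tested compounds plus 3 SD, cut at about 5.5% in these data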;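 also: 100% = response to 3 µM Δ7-dafachronic acid high control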
hgDAF-12 ag – agonists of H. glycines DAF-12 nuclear receptor; AID 687014; 1.8% of 370,000 active; activation, % at 6.8 µM; HEK293 GAL4-hgDAF12 UAS-luciferase reporter, agonist luminescence; normalized to butyrate control;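 active = activation above a cutoff set at the mean of all screened compounds plus 3 SD, cut at about 10% in these data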;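 also: 0% = DMSO wells and 100% = sodium butyrate wells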
DAX1 inh-2 – inhibitors of human orphan nuclear receptor DAX1 (NR0B1) | 0.99% of 340,000 active | P51843 | HEK293 Gal4-DAX1 luciferase reporter, luminescence | AID 504766 | inhibition, % at 6.75 µM;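 active = inhibition above the mean over all tested compounds plus 3 SD, cut at about 4.2% in these data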;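 also: 0% = DAX1-transfected cells with DMSO and 100% = empty-vector control cells with DMSO; inhibition shows as a rise in luminescence from relieved DAX1 repression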
Target sequence (P51843 207-470 limits assumed): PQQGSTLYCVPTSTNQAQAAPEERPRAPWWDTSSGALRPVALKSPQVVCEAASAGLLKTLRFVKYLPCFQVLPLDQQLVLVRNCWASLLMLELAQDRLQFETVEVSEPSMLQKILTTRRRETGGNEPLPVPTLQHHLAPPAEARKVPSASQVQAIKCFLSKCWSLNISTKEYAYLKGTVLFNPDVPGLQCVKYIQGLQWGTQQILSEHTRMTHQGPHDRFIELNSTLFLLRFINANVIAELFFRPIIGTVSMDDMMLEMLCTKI
SMARCA2 conf – confirmation of SMARCA2 (BRM) function activators; MG213 cells, MMTV-luciferase with dexamethasone, luminescence, overnight; MG213 cells expressing E1A, Rb sequestered; DMSO wells 0%, reference activator 100%; 30% of 3,500 active; activation, % at 9.1 µM; shares compounds with SMARCA2 activ; AID 652260;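 active = activation above its plate's cutoff, the mean activation of tested wells plus 3 SD, cut at about 7.9% in these data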
GAL4-VP16 Luc – counter-screen for SMARCA2 activators: GAL4-VP16 luciferase reporter activation | shares compounds with SMARCA2 activ | HEK293 GAL4-VP16 pG5luc reporter, luciferase luminescence; scaled: DMSO wells 0%, SAHA wells 100% | activation, % at 9.1 µM | 41% of 3,500 active | AID 686939;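 active = activation above the solvent-only control well mean plus 3 SD, averaged across control plates, cut at about 5.2% in these data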
LXR ag – counter-screen for hcDAF-12 agonists: agonists of human LXR-beta. 3,400 tested, under 10 active. AID 743027. activation, % at 6.8 µM. HEK293 Gal4-LXR tk-luc reporter, luminescence, 24 h; normalized: DMSO 0%, positive control 100%. shares compounds with hcDAF12 agonist;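 active = mean percent activation of the reporter above a cutoff set as the average over tested compounds plus their standard deviation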
Target sequence (P55055 whole entry, looked up, the tested form may be a part): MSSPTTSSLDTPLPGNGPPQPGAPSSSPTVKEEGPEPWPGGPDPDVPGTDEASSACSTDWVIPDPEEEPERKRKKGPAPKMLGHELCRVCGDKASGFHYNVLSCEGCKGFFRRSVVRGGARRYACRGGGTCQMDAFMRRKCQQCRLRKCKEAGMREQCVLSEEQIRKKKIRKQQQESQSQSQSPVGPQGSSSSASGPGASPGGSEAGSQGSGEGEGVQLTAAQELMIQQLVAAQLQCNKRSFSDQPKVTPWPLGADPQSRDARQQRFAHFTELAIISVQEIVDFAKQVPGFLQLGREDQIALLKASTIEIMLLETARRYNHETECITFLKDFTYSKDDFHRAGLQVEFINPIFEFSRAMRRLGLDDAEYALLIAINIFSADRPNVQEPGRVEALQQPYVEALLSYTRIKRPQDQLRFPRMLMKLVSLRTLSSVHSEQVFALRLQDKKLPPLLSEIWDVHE
hcDAF12 conf – hcDAF-12 agonism, confirmation assay. shares compounds with hcDAF12 agonist. HEK293 hcDAF-12 lit1-tk-luc reporter, luminescence; % of Δ7-dafachronic acid response. activation, % at 6.8 µM. 61% of 3,400 active. AID 743032;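 active = mean activation across triplicate tests above the threshold derived from the earlier primary screen, cut at about 5.5% in these data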;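 also: 0% = DMSO only wells and 100% = 3 µM Δ7-dafachronic acid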
hgDAF12 conf – hgDAF-12 agonism, confirmation assay; activation, % at 6.8 µM; AID 743050; shares compounds with hgDAF-12 ag; 80% of 3,300 active; HEK293 GAL4-hgDAF12 luciferase reporter, agonist mode; percent of butyrate response;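 active = mean activation over triplicate wells above the hit cutoff derived from the earlier primary screen, cut at about 11% in these data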;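 also: 0% = DMSO low control and 100% = 2 mM sodium butyrate high control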
LXR ag 2 – LXR-beta agonism as DAF-12 counter-screen; activation, % at 6.8 µM; shares compounds with hgDAF-12 ag; HEK293 Gal4-LXR luciferase reporter, 24 h; 3,300 tested, under 10 active;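 active = mean activation of the triplicate above a set limit carried over from the primary screen, none filed active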
* hit, by the source's call; nt = not tested or not shown. Rows were chosen to be rich in hits. Some 4.8% of all compounds tested hit in one or more screens of this group.

SMILES | SMARCA2 activ | ssDAF-12 act | DAX1 inh-1 | hcDAF12 agonist | hgDAF-12 ag | DAX1 inh-2 | SMARCA2 conf | GAL4-VP16 Luc | hgDAF12 conf | LXR ag 2 | others
O=C(Nc1ccc(F)cc1)C(c1ccncc1)N1CCN(c2cccc(C(F)(F)F)n2)CC1 (stereo unspecified) | -3.8 | -0.4 | -0.8 | -2.3 | -0.1 | nt | nt | nt | nt | nt
N/C(=N\OC(=O)/C=C/c1ccccc1)c1ccncc1 | 7.3 | -0.6 | 1.0 | 1.4 | 7.0 | 3.0 | nt | nt | nt | nt
COC(=O)[C@]12CCCCC=C1N(Cc1ccc(OC)cc1)C(=O)[C@@H]2CC(=O)N1CCCCC1 | -1.5 | -1.0 | -2.5 | -3.0 | 2.6 | nt | nt | nt | nt | nt
O=[N+]([O-])c1ccc2nc(COCc3nc4ccccc4[nH]3)[nH]c2c1 | nt | -1.2 | nt | -3.7 | -4.6 | nt | nt | nt | nt | nt
CC(=O)N1CCN(C2=NC(=O)N(c3ccc(Br)cc3)C(=O)C2)CC1 | -4.1 | -1.6 | 0.3 | -0.8 | -3.3 | nt | nt | nt | nt | nt
COc1ccc(Cl)cc1NC(=O)C1CCCO1 (stereo unspecified) | 0.2 | -1.1 | 0.2 | -2.0 | 0.8 | 1.1 | nt | nt | nt | nt
S=c1nc[nH]c2c1[nH]c1ccccc12 | 2.4 | 0.5 | 0.4 | 4.9 | 0.0 | 2.1 | nt | nt | nt | nt
COc1ccc(OCC(=O)Nc2ccc(S(=O)(=O)Nc3cc(C)on3)cc2)cc1 | -1.1 | -0.5 | 1.4 | 1.2 | -0.8 | -0.8 | nt | nt | nt | nt
Cc1ccsc1/C=C/c1ccc2cccc(O)c2n1 | 13.0* | 1.8* | 3.4 | 15.4* | 17.2* | 2.6 | -9.5 | 19.1* | 22.1* | 0.9 | LXR ag=1.5;hcDAF12 conf=13.6*
Oc1ccc(-c2csc(-c3cccnc3)n2)c(O)c1 | 8.2* | 0.5 | 0.7 | 0.3 | 25.1* | 0.6 | 12.5* | 11.6* | 19.7* | 0.5
O=C(NCCOC(=O)Nc1cccc2ccccc12)OCc1ccccc1 | -0.2 | 0.3 | -1.7 | -0.6 | -0.5 | 0.3 | nt | nt | nt | nt
Cc1cccc(N=Nc2cnc(N)s2)c1 | 8.1* | -0.7 | 0.6 | 4.1 | 18.1* | 4.4* | 3.7 | 4.3 | 7.0 | 0.2
O=C(NCCc1ccccc1)NC1CCCCC1 | 11.1* | -0.1 | 2.8 | 5.3 | 14.3* | 1.1 | 9.0* | 7.7* | 9.7 | 0.6
CN(Cc1ccccc1)C(=O)OCc1cn(Cc2ccccc2C(F)(F)F)nn1 | -0.3 | -0.4 | -0.8 | 2.2 | -1.3 | nt | nt | nt | nt | nt
Oc1cccc2ccc(/C=C/c3cccs3)nc12 | 12.9* | 2.3* | 2.0 | 16.5* | 19.7* | 3.8 | -1.9 | 22.5* | 20.0* | 0.9 | LXR ag=1.3;hcDAF12 conf=11.8*
COc1cccc(CN[C@@H]2CC[C@@]34CCCN3C(=O)CCC[C@H]4C2)c1 | nt | -1.5 | nt | -0.3 | 0.1 | nt | nt | nt | nt | nt
Cc1ccc(NC(=O)c2cccc3cccnc23)cc1 | 8.2* | 2.7* | 1.6 | 8.8* | 16.7* | 3.8 | 19.8* | 9.1* | 18.6* | 0.7 | LXR ag=1.0;hcDAF12 conf=10.2*
COc1ccc(Cn2c(O)c(C=Nc3ccc(OC)cc3)c3ccccc3c2=O)cc1 | 1.8 | -1.6 | 0.2 | -1.9 | -1.7 | -0.1 | nt | nt | nt | nt
CCOC(=O)[C@]12CCCCC/C=C\1N(Cc1ccc(OC)cc1)C(=O)[C@H]2CC(=O)NCCc1ccccc1OC | -3.1 | -1.7 | -0.5 | -2.7 | -1.9 | nt | nt | nt | nt | nt
CCC(N=c1cc(-c2ccc(OC)cc2)oc2ccc(C)cc12)C(=O)O (stereo unspecified) | 16.8* | 0.4 | 3.9* | 4.2 | 14.3* | -0.4 | 10.6* | 8.8* | 13.4* | 0.4
Cc1ccc(SCc2nc(N)nc(Nc3ccccc3C)n2)cc1C | -0.1 | 0.8 | 0.1 | 0.2 | 2.5 | 1.9 | nt | nt | nt | nt
CCCCc1cc(=O)oc2cc(OC(C)C(=O)NCC3CCC(C(=O)O)CC3)c(Cl)cc12 (stereo unspecified) | -1.2 | -1.3 | -0.4 | -1.5 | -3.2 | 3.7 | nt | nt | nt | nt
CCn1c(/C=C/c2ccccc2)nc2ccccc21 | 9.2* | 1.4* | 3.9* | 11.2* | 15.3* | 0.4 | 10.7* | 10.7* | 17.0* | 0.9 | LXR ag=1.4;hcDAF12 conf=12.4*
O=C(Nc1nc(-c2nc3ccccc3s2)cs1)c1ccco1 | 12.2* | 0.3 | 4.5* | 2.4 | 18.9* | 1.0 | 9.5* | 8.3* | 7.4 | 0.4
C/C(=N/OCc1ccc(Br)cc1)c1ccccn1 | 9.1* | -0.2 | 3.7* | 4.6 | 23.1* | 1.6 | 6.6 | 8.7* | 22.2* | 1.2
SMILES | SMARCA2 activ | ssDAF-12 act | DAX1 inh-1 | hcDAF12 agonist | hgDAF-12 ag | DAX1 inh-2 | SMARCA2 conf | GAL4-VP16 Luc | hgDAF12 conf | LXR ag 2 | others
N#Cc1ccc(Cn2ccnc2C(=O)Nc2ccccc2)cc1 | -1.3 | -1.3 | 0.0 | -1.8 | 0.4 | 0.8 | nt | nt | nt | nt
CCCC#C/C(CCC)=C1\c2ccccc2C(=O)N1c1ccccc1 | 0.1 | -0.6 | 0.8 | 1.0 | 6.7 | nt | nt | nt | nt | nt
CC(=O)O[C@H]1C=C[C@@H](C#Cc2ccc(C(C)(C)C)cc2)O[C@@H]1COC(=O)Nc1ccccc1 | -0.4 | -0.1 | -0.8 | 0.2 | -0.2 | nt | nt | nt | nt | nt
C/C(CC(=O)Nc1ccc(Cl)cc1C(F)(F)F)=N\NC(=O)c1cccs1 | 10.0* | 0.3 | 1.8 | 5.4 | 14.1* | 8.6* | 3.5 | 2.5 | 4.8 | 0.1
Cc1ccc(NC(=O)/C=C/c2ccc3c(c2)OCO3)nc1 | 9.3* | -0.8 | 3.2 | 4.8 | 16.7* | 0.8 | 11.9* | 6.6* | 13.1* | 0.8
COc1ccc(C2=NOC(CNC(N)=S)C2)cc1 (stereo unspecified) | 12.8* | 0.8 | 2.3 | 3.7 | 13.5* | 4.5* | 6.9 | 7.7* | 15.5* | 0.6
COC1CCN(C(=O)c2cc(COc3cc(C)ccc3C)on2)CC1 | -1.1 | -0.8 | 0.0 | -1.7 | 1.9 | 1.3 | nt | nt | nt | nt
C=C[C@@]1(C)CC(=O)[C@]2(O)[C@@]3(C)[C@@H](O)CCC(C)(C)[C@@H]3[C@H](OC(C)=O)[C@H](O)[C@@]2(C)O1 | 5.5 | -1.9 | 2.8 | -5.8 | -5.8 | 4.0 | nt | nt | nt | nt
CS(=O)(=O)c1ccc2nc(NC(=O)c3ccco3)sc2c1 | 9.9* | -0.7 | 3.5 | 3.9 | 15.3* | -0.5 | 10.9* | 11.9* | 14.1* | 0.6
